# According to the emibetuzumab library of Makowski et al. (2022):
# Some of the results follow. The true hit rate is not given.
# B1: VH:VL chains; a variant is named by its letters at X, in order (parent)
# chain 1: QVQLVQSGAEVKKPGASVKVSCKASGYTFTDYXMHWVRQAPGQGLEWMGXVNPNXXXTTYNQKFEGRVTMTTDTSTSTAYMELRSLRSDDTAVYYCARXNXLDXWGQGTTVTVSS
# chain 2: DIQMTQSPSSLSASVGDRVTITCSVSSSVSSIYLHWYQQKPGKAPKLLIYSTSNLASGVPSRFSGSGSGTDFTLTISSLQPEDFATYYCQVYSGYPLTFGGGTKVEIK
# Variants of: B1
# Assay: yeast display scFab, FACS + sequencing
# Settings: with MET
# How it was run: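 Two magnetic rounds on Protein A beads coated with HGFR-Fc, followed by FACS, were used to enrich a yeast surface scFab library mutated in the heavy-chain CDRs. FACS gated the top 50% antigen-positive cells after 3 h labelling at room temperature with 1 nM HGFR-Fc and anti-Myc in PBSB plus 1% milk. Binding to the antigen was scored positive when a sequence occurred in both antigen-positive samples from deep sequencing and negative when it occurred only in the input.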
row,Variant,antigen binding call
1,AAEGGYAV,no binding
2,VKGASDWA,no binding
3,VTTKSDSA,no binding
4,VTTKSDGA,no binding
5,YTARGSAA,binds
6,YREKGAAA,binds
7,YRARGSLA,binds
8,YRARGSAA,binds
9,DTRGADAV,no binding
10,DEGAGDGF,no binding
11,YKTRGSAA,binds
12,YKTRGFGA,no binding
13,YRARSSLA,binds
14,FAARAFGV,no binding
15,SEEASDGA,no binding
16,YRAGGYVA,binds
17,YRKGGFVA,no binding
18,YRAGGSVA,binds
19,YRAGGFVA,binds
20,YREGGFVA,no binding
21,YRAGGVVA,binds
22,DTGTGSSA,no binding
23,STTKSDGV,no binding

row,Variant,antigen binding call
1,VAGTGDWA,no binding
2,YKGGGALD,binds
3,YKKGGSLD,binds
4,FKGKGVGD,no binding
5,YKEEDSLD,no binding
6,YKGAGALD,no binding
7,FKGKGAGD,binds
8,YKGKGALD,binds
9,DTTGSASD,no binding
10,VAGGDDWV,no binding
11,FKGRGALA,binds
12,YKGKGSLD,binds
13,FKGKGALD,binds
14,VRAGADAV,no binding
15,VRAGADSV,no binding
16,YRAGSSAD,binds
17,YRAGASAV,binds
18,YRARSSAD,binds
19,YRGAASAV,binds
20,SEARSSAD,no binding
21,DAGEASAV,no binding
22,YAGEASAV,no binding
23,YAEESSAD,no binding

row,Variant,antigen binding call
1,DAGTAFSS,no binding
2,VEREADWF,no binding
3,YRAKGSAD,binds
4,YRARGSAD,binds
5,YREKDSAD,binds
6,FREKDSAD,no binding
7,YAEKDAGD,no binding
8,YRAGASAD,binds
9,DTEEGDVA,no binding
10,DAKEGDAD,no binding
11,DTGEADAS,no binding
12,VRGKGAVD,binds
13,VAGKGAGD,no binding
14,VAGKGVLD,no binding
15,VKGKGAWD,binds
16,VRGKGAAD,binds
17,VKGEAAWD,no binding
18,VRGKGAWD,binds
19,VEGKGAGD,no binding
20,YEKETVVA,no binding
21,YKGKGAWD,binds
22,YKGKSAWD,no binding
23,SEARSAGV,no binding

row,Variant,antigen binding call
1,YRARSASV,binds
2,DRAGDAGV,no binding
3,YRARSSGV,binds
4,SEARSSGV,no binding
5,YRARSAGV,binds
6,STEGDAGA,no binding
7,DATRGAGY,no binding
8,YRKGSSGD,binds
9,ARKGSSGD,no binding
10,YRKGDSGD,binds
11,VRKGSSGD,binds
12,VEKGGSGD,no binding
13,YRKGDSLD,binds
14,VTGTGAAV,no binding
15,YRKGDAGD,binds
16,FAAGSYAV,no binding
17,FRGRGYVV,binds
18,FRGRGYVA,binds
19,FRGRGYAV,binds
20,FRGRGYWV,binds
21,VTGEDAVV,no binding
22,SEEGTAGA,no binding
23,SRGRGYSV,no binding

row,Variant,antigen binding call
1,YRGRGYWV,binds
2,DRGRGDWV,no binding
3,YRGRGYSV,binds
4,FRGRGDWV,binds
5,VRATGYWA,no binding
6,FAGGGDWV,no binding
7,YGGTSYSV,no binding
8,YRGRGYWA,binds
9,AKERGDGV,no binding
10,VETEGDAV,no binding
11,FKGRGAWV,binds
12,FRGRGAWV,binds
13,YRGRGVWV,binds
14,FKGRGVWV,no binding
15,YGGRGDWV,no binding
16,ARGRGAWV,no binding
17,VTGGGDGA,no binding
18,VRGGGSAA,binds
19,DAGGAAAA,no binding
20,DAGGAAVA,no binding
21,YEGGADVA,no binding
22,YRGGASAA,binds
23,VEGGGSSA,no binding

row,Variant,antigen binding call
1,VEGGGDAA,no binding
2,YRGGGSAA,binds
3,YRGGAAAA,binds
4,YRGRGSAF,binds
5,DTKAASSA,no binding
6,SEGGSAAY,no binding
7,DEGGTDGV,no binding
8,YRGRTAAA,binds
9,YEERTAAA,no binding
10,VRGRSSAA,binds
11,VREGSSAA,no binding
12,YRGGTAAA,binds
13,DEGGTAAA,no binding
14,YRTRDVGF,no binding
15,YRGRGYGS,binds
16,YRGRGYVS,binds
17,YRAGGVGF,binds
18,YRAGGYGF,binds
19,DKTGDDVF,no binding
20,SEKKDYSA,no binding
21,DGGGGYWF,no binding
